Records with an inconclusive call do not appear. The source made the active and inactive calls. Rule for the calls: active = hit-call score of the fitted dose curve at least 0.9, where 1 is the maximum; inconclusive = response in the unintended direction; inactive = score below 0.9.

Chain of Estrogen receptor (Homo sapiens) + Estrogen receptor beta (Homo sapiens) (P03372 whole entry, looked up, the tested form may be a part): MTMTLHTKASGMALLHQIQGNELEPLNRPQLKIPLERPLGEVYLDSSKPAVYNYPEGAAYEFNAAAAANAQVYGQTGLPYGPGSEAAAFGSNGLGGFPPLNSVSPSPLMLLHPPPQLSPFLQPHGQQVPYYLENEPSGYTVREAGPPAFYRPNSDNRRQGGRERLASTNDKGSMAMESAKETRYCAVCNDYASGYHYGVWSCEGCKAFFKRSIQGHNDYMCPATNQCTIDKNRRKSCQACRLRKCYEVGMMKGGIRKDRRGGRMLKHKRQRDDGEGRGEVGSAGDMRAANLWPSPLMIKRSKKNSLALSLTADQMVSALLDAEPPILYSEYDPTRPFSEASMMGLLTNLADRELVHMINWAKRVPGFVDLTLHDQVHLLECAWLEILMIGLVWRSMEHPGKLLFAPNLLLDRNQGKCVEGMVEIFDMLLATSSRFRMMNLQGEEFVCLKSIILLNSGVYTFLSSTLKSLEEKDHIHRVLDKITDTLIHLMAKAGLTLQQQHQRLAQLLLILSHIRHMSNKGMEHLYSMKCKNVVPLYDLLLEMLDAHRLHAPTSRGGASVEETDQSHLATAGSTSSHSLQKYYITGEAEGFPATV
Chain of Estrogen receptor (Homo sapiens) + Estrogen receptor beta (Homo sapiens) (Q92731 whole entry, looked up, the tested form may be a part): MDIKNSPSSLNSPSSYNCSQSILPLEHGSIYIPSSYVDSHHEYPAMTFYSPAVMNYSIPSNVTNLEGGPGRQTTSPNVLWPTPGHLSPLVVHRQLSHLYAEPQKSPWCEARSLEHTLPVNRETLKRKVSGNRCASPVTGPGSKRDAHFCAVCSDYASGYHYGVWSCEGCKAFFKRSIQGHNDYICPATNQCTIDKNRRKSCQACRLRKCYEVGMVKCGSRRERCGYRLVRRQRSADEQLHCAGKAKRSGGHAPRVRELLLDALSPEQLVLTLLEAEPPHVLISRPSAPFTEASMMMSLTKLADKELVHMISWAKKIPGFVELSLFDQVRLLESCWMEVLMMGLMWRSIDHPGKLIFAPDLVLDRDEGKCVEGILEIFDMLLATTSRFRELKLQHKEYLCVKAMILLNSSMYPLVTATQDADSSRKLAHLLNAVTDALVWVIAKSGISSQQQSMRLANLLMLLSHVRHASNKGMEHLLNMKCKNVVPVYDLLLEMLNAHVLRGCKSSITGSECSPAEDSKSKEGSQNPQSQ

The target of this assay is Estrogen receptor (Homo sapiens) + Estrogen receptor beta (Homo sapiens) (UniProt P03372+Q92731). Briefly: OT_ER_ERaERb_1440: Odyssey Thera (OT) 24-hour HEK293T Protein-Complementation Assay for Estrogen Receptor-alpha/-beta Homodimer (AID 2283356).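 Note: hits raise reporter fluorescence and both agonists and antagonists give an increase.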 Here is the method:
OT_ER_ERaERb_1440 is a cell-based assay that uses HEK293T, a human kidney cell line, with measurements taken at 24 hours after chemical dosing in a 384-well plate.OT_ER_ERaERb_1440 is one of one assay component(s) measured or calculated from the OT_ER_ERaERb_1440 assay. It is designed to make measurements of protein fragment complementation, a form of binding reporter, as detected with fluorescence intensity signals by Protein-fragment Complementation technology.Data from the assay component OT_ER_ERaERb_1440 was analyzed into 1 assay endpoint. This assay endpoint, OT_ER_ERaERb_1440, was analyzed in the positive analysis fitting direction relative to DMSO as the negative control and baseline of activity. Using a type of binding reporter, measures of receptor for gain-of-signal activity can be used to understand the binding at the pathway-level as they relate to the gene ESR1 and ESR2. Furthermore, this assay endpoint can be referred to as a primary readout, because the performed assay has only produced 1 assay endpoint. To generalize the intended target to other relatable targets, this assay endpoint is annotated to the nuclear receptor intended target family, where the subfamily is steroidal.
Protein-fragment complementation assay, or PCA, is a method for the identification and quantification of protein-protein interactions. In the PCA, the proteins of interest ("bait" and "prey") are each covalently linked to fragments of a third protein (e.g. DHFR, which acts as a "reporter"). Interaction between the bait and the prey proteins brings the fragments of the reporter protein in close proximity to allow them to form a functional reporter protein whose activity can be measured. The OT ER alpha / ER beta assay is a heterodimer PCA of the ligand binding domain (LBD) of ER alpha (amino acids 310-547) and human ER beta (amino acids 263-489) stably expressed in HEK293T cells. […] Fluorescent signal in the basal state of the assay is very low and is primarily punctuate and cytoplasmic. Modulation of this assay is quantified as an increase in mean fluorescence intensity in the nucleus (for agonists) or in the nucleus and cytoplasm (antagonists) relative to vehicle controls, and can be quantified on a high content imaging device or a laser scanning cytometer. The latter instrument is favored for this assay because of the rapid mode of data acquisition, the ability to acquire data from the entire cell population in a well (as opposed to a fraction of the well on the high content devices) and the larger dynamic range typically achieved with this instrument. To assess sensitivity of the ER alpha/ER beta LBD assay to ligand, cells were treated with the ER agonist 17- beta-estradiol (E2) in 10-point concentration- response format for 24 hours and monitored response on a laser scanning plate cytometer (Acumen eX3; TTP Lab Tech).
Turning to `CC(=O)Nc1cc(S(=O)(=O)O)cc2cc(S(=O)(=O)O)c(N=Nc3ccccc3)c(O)c12`, the result was inactive.
Turning to `CCCO[Si](OCCC)(OCCC)OCCC`, the result was inactive.
Regarding `CC(C)N(c1ccccc1)C(C)C`, the result was inactive.
As for `CCCCOCCOCCOCCO`, the outcome was inactive.
The same measure, in the same setting: the same measure for `OC[C@H]1O[C@@H](O[C@H]2[C@H](O)[C@@H](O)[C@H](O)O[C@@H]2CO)[C@H](O)[C@@H](O)[C@H]1O`: “inactive”.
As to `CCCCCCCCOC(=O)c1ccc(O)cc1`, the AC50 (in general, the midpoint of the concentration-response curve, whichever way the signal moves) was 24 µM (active).
In the case of `CCCC1CCC(=O)CC1`, the result was inactive.
Consider `CCCC[N+](C)(CCCC)CCCC`, for which the result was inactive.
Regarding `CCCCCCCCCCCCS`, the result was inactive.
Regarding `CCCCCC1CCC(=O)O1` (stereo not given), the result was inactive.
`CC(C)(CO)CO`: the outcome was inactive.
For the compound `CCCC(O)C(CC)CO` (stereo not given), the result was inactive.
Turning to `CCCCCCCCCOS(=O)(=O)O`, the outcome was inactive.
As for `CC(=O)CC(=O)N(C)C`, the outcome was inactive.
Same read-out and setting: the same measure for `Cc1cccc(O)c1`: “inactive”; for `NC(=O)c1cccnc1`: “inactive”; for `CCCCOCCOCCO`: “inactive”.
As to `FC(F)(F)c1ccc(Cl)c(Cl)c1`, the result was inactive.
For `CCC(=O)OC(C)(C)C1CC=C(C)CC1` (stereo not given), the outcome was inactive.
The same measure, in the same setting: under `CNC(=C[N+](=O)[O-])NCCSCc1ccc(CN(C)C)o1` stands “inactive”; under `CCCCC(CC)COCCO` (stereo not given), “inactive”; under `CC(=O)c1ccc(O)cc1`, “inactive”.
`CCc1cccc(O)c1`: the outcome was inactive.
On the same count and under the same terms, the same measure for `[Na+]`: “inactive”.
The same measure, in the same setting: the same measure for `CCC(C)C1CCCCC1=O` (stereo not given): “inactive”; for `O=S(=O)(O)c1cc(S(=O)(=O)O)c2c(N=Nc3ccccc3)c(O)ccc2c1`: “inactive”.
Turning to `CC(=O)c1ccc2ccccc2c1`, the AC50 is 31.6 µM (active).
For the compound `CCO[Si](CC)(OCC)OCC`, the result was inactive.
On to `CC(C)C(=O)c1ccccc1`, for which the result was inactive.
Same read-out and setting: under `COC(=O)c1ccc(C(=O)OC)cc1` stands “inactive”; under `CC(O)CN` (stereo not given), “inactive”.
`CC1COC(=O)O1` (stereo not given): the outcome was inactive.
For `CCCCCCCCCO`, the outcome was inactive.
With `COc1cc(OC)c2ccc(=O)oc2c1`, the result was inactive.
As for `COc1ccc2[nH]cc(CCNC(C)=O)c2c1`, the outcome was inactive.
Consider `CCC(C)(C)C1CCC(OC)CC1` (stereo not given), for which the outcome was inactive.
Take `CN(C)C`: the outcome was inactive.
For the compound `CCOCC(C)O` (stereo not given), the outcome was inactive.
As to `CCC(C)(CCCC(C)C)OC(C)=O` (stereo not given), the outcome was inactive.
The same measure, in the same setting: under `CCCCCCCC(=O)N(C)C` stands “inactive”.
